This passage reports growth results from PubChem BioAssay (NCI).

“And” between values parts separate entries of the source, which are not always exact repeats. Equal values may be shown once. About 83,000 compounds went through this panel and 20% of them were active in at least one assay; those are over-represented in the sample as a whole.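 In brief: 96-well plates, 48 h treatment, single concentration, percent growth endpoint.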 The source made the active and inactive calls.

The test system of one assay is OVCAR-3 ovarian. The experiment in a line: NCI-60 one-dose screen, 48 h (100 = growth as untreated, 0 = no growth, -100 = all killed). The conditions noted are these: 0.0025 µM. The method, then: Growth inhibition of the OVCAR-3 human tumor cell line is measured as a screen for anti-cancer activity. Cells are grown in 96 well plates and exposed to the test compound for 48 hours. Compounds are tested at a single concentration, which is 10^-5 M for most compounds. The reported endpoint is percent growth (GI% or GIPRCNT), where numbers from 0 - 100% represent growth inhibition, and numbers from -100% - 0 represent cell death. For example, a value of 40 represents 60% growth inhibition. A value of 0 means no net growth occurred over the course of the experiment. A value of -40 indicates 40% of cells at the beginning of the experiment died by the end of the experiment. A value of -100 means all cells are dead at the end of the experiment.
NCI-60 Human Tumor Cell Lines Screen was performed using the standard one-dose NCI protocol, which is described in more detail at https://dtp.cancer.gov/discovery_development/nci-60/default.htm.
Compounds with GIPRCNT values below 10 were considered active. Activity score was based on GIPRCNT using the following formula: […]
Score is 0 for GIPRCNT values of 100 or above, 50 for GIPRCNT values of 0, and 100 for GIPRCNT values of -100.
Turning to `COc1cccc2c1C(=O)c1c(O)c3c(c(O)c1C2=O)C[C@@](O)(C(=O)CO)C[C@@H]3OC1CC(N)C(O)C(C)O1` (stereo not given in full), the growth is 105% (inactive).

The same assay, now with this note: 1 µM.
For the molecule `COc1cccc2c1C(=O)c1c(O)c3c(c(O)c1C2=O)C[C@@](O)(C(=O)CO)C[C@@H]3OC1CC(N)C(O)C(C)O1` (stereo not given in full), the growth is 81.8% (inactive).

The same assay, now with this note: 10 µM.
As for `O=C(Nc1ccc(C(=O)O)c(O)c1)c1ccccc1`, the growth was 115% (inactive) and 125% (inactive).
Take `CC(=O)Nc1cc(C)ccc1C`: the growth is 102% (inactive).
Regarding `CCCC1CCC(=C2C(=O)CCC2=O)O1` (stereo not given), the growth is 101% (inactive) and 94% (inactive).
The same measure, in the same setting: the figure for `Nc1ccc2cc3ccc(N)cc3nc2c1` is 122% (inactive) and 11.3% (inactive); for `O=c1ccn(C2CC(O)C(COC(c3ccccc3)(c3ccccc3)c3ccccc3)O2)c(=O)[nH]1` (stereo not given) it is 102% (inactive).
Regarding `Oc1ccc(N=Nc2ccccn2)c(O)c1`, the growth was 32.7% (inactive).
The same measure, in the same setting: the figure for `CSC1SCC2C(=O)N(C)C(C(C)C)C(=O)OCC(NC(=O)c3cnc4ccccc4n3)C(=O)NC(C)C(=O)N(C)C1C(=O)N(C)C(C(C)C)C(=O)OCC(NC(=O)c1cnc3ccccc3n1)C(=O)NC(C)C(=O)N2C` (stereo not given) is 5.79% (active).
On the same count and under the same terms, with `O=C(O)COc1ccc(OCC(=O)O)cc1` the figure was 16.7% (inactive).
As for `COc1cccc2c1C(=O)c1c(O)c3c(c(O)c1C2=O)C[C@@](O)(C(=O)CO)C[C@@H]3OC1CC(N)C(O)C(C)O1` (stereo not given in full), the growth was 10.2% (inactive).
The same measure, in the same setting: with `COC1OCC(O)C(O)C1O` (stereo not given) the figure was 106% (inactive); with `Clc1ccc(/C=C/c2ccccn2)c(Cl)c1`, 90.4% (inactive).
Same read-out and setting: with `Nc1c2ccccc2nc2ccccc12` the figure was 3.88% (active) and 52.9% (inactive); with `O=C1C=C(O)c2ccccc2C1=O.[Ag]`, 117% (inactive).
Take `NNc1ccc2ccccc2c1`: the growth was 92.1% (inactive) and 99.6% (inactive).
With `CCN1/C(=C/C=C/C=C/c2sc3ccccc3[n+]2CC)Sc2ccccc21`, the growth is -64.1% (active).
The same measure, in the same setting: with `CN(C)C(=S)SC(=S)N(C)C` the figure was 98.8% (inactive) and 96.2% (inactive); with `CC1=CC(C)=Nc2ccc(Cl)cc2N1`, 102% (inactive); with `COC(=O)C1=COC(C)C2C[n+]3ccc4c([nH]c5ccccc54)c3CC12` (stereo not given), 104% (inactive) and 97.4% (inactive).
In the case of `O=C1NC(=O)c2cc([N+](=O)[O-])ccc21`, the growth was 110% (inactive).
The same measure, in the same setting: with `CC[N+](CC)=c1ccc2nc3c(cc(N)c4ccccc43)oc-2c1` the figure was -56.8% (active).
In the case of `Cc1cc(NS(=O)(=O)c2ccc(N=Nc3cc(N=Nc4ccc(S(=O)(=O)Nc5cc(C)nc(C)n5)cc4)c4c(NC(=O)C(Cl)Cl)cccc4c3OC(=O)C(Cl)Cl)cc2)nc(C)n1` (tested in a mixture with another compound), the growth was 114% (inactive) and 93.3% (inactive).
On the same count and under the same terms, the figure for `CC(C)(C)CC(C)(C)c1ccc(OCCO)cc1` is 116% (inactive).
Regarding `OCC(O)C(O)C(O)C(/C=N/Nc1ccccc1)=N/Nc1ccccc1` (stereo not given), the growth is 90.4% (inactive).
Still for that read-out and setting: the figure for `CCCCCCCCCCCCSC(=NC)NC` is 36.8% (inactive) and 71.7% (inactive); for `CCCCCCCCCCCCCCCCCCOCC(COP(=O)([O-])OCC[N+](C)(C)C)OC` (stereo not given) it is 95.9% (inactive).
Consider `O=C(/C=C/c1ccccn1)c1ccccc1`, for which the growth is 17.3% (inactive).
As for `COc1ccc(CC(=O)c2ccc(O)cc2O)cc1`, the growth is 130% (inactive).
On the same count and under the same terms, with `COc1cccc2c1C(=O)c1c(O)c3c(c(O)c1C2=O)C[C@@](O)(C(C)=O)C[C@@H]3OC1CC(N)C(O)C(C)O1` (stereo not given in full) the figure was -1.56% (active); with `CCCCCCCCCCCC[N+](C)(C)Cc1ccccc1`, -0.287% (active); with `O=C1C=CC(=CC=C2C=CN(CCCCCCCCCCCO)C=C2)C=C1`, 30.2% (inactive).
The same measure, in the same setting: with `CCC(C)(C)c1cc(O)c(C(C)(C)CC)cc1O` the figure was 37.2% (inactive); with `O=C(C(=Cc1ccccc1)C(=O)c1ccccc1)c1ccccc1`, 66.3% (inactive) and 85.7% (inactive).
The same measure, in the same setting: the figure for `CS(=O)(=O)OC1CC(n2ccc(=O)[nH]c2=O)OC1COC(c1ccccc1)(c1ccccc1)c1ccccc1` (stereo not given) is 100% (inactive).
Take `CN1CCN(CCCN2c3ccccc3Sc3ccc(C(F)(F)F)cc32)CC1`: the growth is 92% (inactive).
For `OCC1OC(n2cnc3c(=S)nc[nH]c32)C(O)C1O` (stereo not given), the growth was 113% (inactive) and 47% (inactive).
For the molecule `N=S(c1ccccc1[N+](=O)[O-])c1ccccc1[N+](=O)[O-]`, the growth was -58.8% (active).
With `NC1=C(Cl)C(=O)c2ccccc2C1=O`, the growth is 12.3% (inactive).

The assay is the same for the next values; noted with them: 100 µM.
Regarding `O=c1ccn(C2CC(O)C(COC(c3ccccc3)(c3ccccc3)c3ccccc3)O2)c(=O)[nH]1` (stereo not given), the growth is 47.8% (inactive).
